Hits are enriched below; roughly 5.9% of the tested compounds scored in any of these assays.
TrxR1 inh – qHTS Assay for Inhibitors of Mammalian Selenoprotein Thioredoxin Reductase 1 (TrxR1): qHTS. recombinant rTrxR1, NADPH fluorescence consumption, selenite substrate. 1% of 390,000 active. Thioredoxin reductase 1, cytoplasmic (Rattus norvegicus), O89049. Potency, µM (top dose mostly 114 µM), without a hit: at the highest dose activity change, negative = inhibition, usual class: inhibitors; note: potency is the fitted concentration of half-maximal effect; nearly all actives have a fitted effect of over 65% in size
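Rat TrxR1 (90 nM in the dispensed reagent) was pre-reduced with 400 uM NADPH for 5 min at room temperature, then incubated with compound for 15 min. After 400 uM selenite was added, NADPH fluorescence (Ex 340/Em 450 nm) was followed for 8 min.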
GALK inh – qHTS Assay for Inhibitors of Human Galactokinase (GALK); 0.007% of 270,000 active; Potency, µM (highest dose often 57.5 µM), without a hit: at the highest dose activity change, negative = inhibition, actives largely listed as inhibitors; P51570; Purified GALK, Kinase-Glo residual ATP luminescence; note: potency is the fitted concentration of half-maximal effect
Target sequence (P51570 whole entry, looked up): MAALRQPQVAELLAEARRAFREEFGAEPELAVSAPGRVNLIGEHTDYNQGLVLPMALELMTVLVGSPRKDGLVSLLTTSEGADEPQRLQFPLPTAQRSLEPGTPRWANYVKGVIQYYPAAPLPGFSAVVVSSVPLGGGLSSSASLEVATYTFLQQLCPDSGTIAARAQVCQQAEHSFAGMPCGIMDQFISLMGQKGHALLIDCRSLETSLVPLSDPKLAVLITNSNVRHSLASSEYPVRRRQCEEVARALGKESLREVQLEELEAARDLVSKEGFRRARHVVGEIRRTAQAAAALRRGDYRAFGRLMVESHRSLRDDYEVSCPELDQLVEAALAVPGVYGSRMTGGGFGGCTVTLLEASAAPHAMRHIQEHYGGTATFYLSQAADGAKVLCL
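Kinase-Glo Plus luminescence measured ATP left after a 1 h room-temperature reaction. The reaction used 5 nM GALK, 100 uM galactose and 35 uM ATP at pH 8.0 (20 mM HEPES, 5 mM MgCl2, 60 mM NaCl, 1 mM DTT, 0.01% BSA).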
FBPA coupling cs – qHTS Assay for Inhibitors of Fructose-1,6-bisphosphate Aldolase from Giardia Lamblia: Coupling assay counterscreen. 0.67% of 290,000 active. activity change, negative = inhibition, % at 58.2 µM, hits read low. AID 2472, 2010. coupling enzyme system counterscreen, AmpLite Red fluorescence; in the data active = activity change below about -30%
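Counterscreen lacking aldolase: glyceraldehyde-3-phosphate coupling-enzyme reagent preincubated 10 min at RT with compound (at 57.5 uM final), then substrate/coupling system with AmpLite Red added; fluorescence read at 525/598 nm after 20 min RT.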
TrxR1 substrate – qHTS Assay for Substrates of Mammalian Selenoprotein Thioredoxin Reductase 1 (TrxR1): qHTS; purified TrxR1 substrate turnover, NADPH consumption readout; 0.01% of 390,000 active; Potency, µM (top dose mostly 114 µM), for inactives: top-dose activity change, negative = substrate turnover; Thioredoxin reductase 1, cytoplasmic (Rattus norvegicus), O89049; AID 588456, 2011; note: potency is the fitted concentration of half-maximal effect; nearly all actives have a fitted effect of over 50% in size
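Rat TrxR1, dispensed at 90 nM, was prereduced with 400 uM NADPH (final) for 5 min at ~22 deg C, then incubated with compound 15 min before 400 uM selenite. A first-read NADPH fluorescence drop versus no-compound background flagged substrates.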
VP16 counter – VP16 counterscreen qHTS for inhibitors of ROR gamma transcriptional activity. Drosophila S2 Gal4-VP16 UAS-luciferase, luminescence, 20 h. Potency, µM (highest dose often 53.6 µM), without a hit: at the top dose activity, negative = inhibition, actives largely listed as inhibitors. 3.5% of 310,000 active;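 note: Gal4-VP16 expression switched on by copper sulfate through the metallothionein promoter; potency is the fitted concentration of half-maximal effect; nearly all actives have a fitted effect of over 50% in size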
RORg inh – qHTS for inhibitors of ROR gamma transcriptional activity; Drosophila S2 Gal4-RORgamma UAS-luciferase reporter, 20 h; Potency, µM (top dose mostly 53.6 µM), without a hit: at the top dose activity change, negative = inhibition, usual class: inhibitors; 5.4% of 310,000 active; note: potency is the fitted concentration of half-maximal effect; nearly all actives have a fitted effect of over 60% in size
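Luciferase reporter read in Schneider cells carrying Gal4-RORγ (mouse) and UAS-Photinus luciferase; cells given compound 1 h before 700 uM copper sulfate induction, then incubated 20 h at ambient temperature.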
An asterisk follows results filed as active; ? = inconclusive; nt = not tested or not shown; [ ] = remark or other dose. Unless noted, calls come from the whole dose curve; as a rule, active = well fitted curve in the direction sought with a large enough effect; inconclusive = small, poorly fitted or top-dose-only effect, or another doubt; inactive = no such curve, though single readings can be large; an effect the other way counts as inactive or inconclusive. % is set by controls: 0 for no effect and ±100 for the full control effect.

SMILES	TrxR1 inh	GALK inh	FBPA coupling cs	TrxR1 substrate	VP16 counter	RORg inh
O=C(CNc1cccc(Cl)c1)NNC(=S)NCc1ccccc1	12%[57.1 µM]	-1%	0	-12%	-13%	14µM*
COc1ccc(NCc2nnc(SCC(=O)Nc3nc(-c4ccccc4)cs3)n2-c2ccccc2)cc1	-5%	-4%	1	0%	5µM*	8%
CCN(CC)CCOC(=O)c1ccc(NC(=O)CCCN2C(=O)S/C(=C/c3ccc(OC)cc3)C2=S)cc1	11%[57.1 µM]	4%	0	-1%[57.1 µM]	1.6µM*	1µM*
Cc1onc(-c2ccccc2)c1C(=O)N/N=C/c1c[nH]c2ccccc12	16%[57.1 µM]	12%	-16	-6%[11.4 µM]	7.1µM*	2.8µM*
CNc1nc2[nH]c(=O)c3c(c2s1)OC(N)=C(C#N)C3c1cccc(F)c1 (stereo unspecified)	0%	-1%	-51*	-3%	-22%	3%
COc1ccc(/C=N/N2C(=O)CSC2=S)cc1	?	0%	-3	4%	3%	16µM*
Fc1ccccc1CNC(=S)Nc1cccc(C(F)(F)F)c1	-11%	0%	-1	-5%	7.1µM*	7.1µM*
Cc1cccc(NS(=O)(=O)c2cc3c(cc2C)NC(=O)CO3)c1	20%[57.1 µM]	nt	-2	5%[57.1 µM]	2%	-18%
Cc1cccnc1NC(=O)CNC(=O)c1sc2ccccc2c1Cl	21%	nt	nt	1%	nt	nt
COc1ccc(OC)c(CNc2nc3ccc(C)cc3n3nnnc23)c1	-17%	nt	nt	-11%	nt	nt
COc1cccc(/C=N/Nc2nc3ccccc3[nH]2)c1O	41%	6%	-6	13%	2.2µM*	0.71µM*
Cc1ccc(-n2nc3c(N4CCC(C(=O)NC(C)c5ccccc5)CC4)nnc(C)c3c2C)cc1 (stereo unspecified)	15%	nt	nt	12%	nt	nt
COc1ccc(Cl)cc1S(=O)(=O)NCc1ccc2c(c1)CCN2C(=O)c1cccc(C)c1	4%[57.1 µM]	nt	nt	-3%[57.1 µM]	nt	nt
CN(C(=O)CSc1nnc(-c2ccncc2)n1Cc1ccccc1)C1CCS(=O)(=O)C1 (stereo unspecified)	nt	9%	0	nt	0%	-3%
CN(C)C(=O)CCc1ccc2c3c([nH]c2c1)[C@]1(CCc2ccccc2)[C@@H](C(=O)N2CCCCC2)C[C@H](CC(=O)NCCc2ccccn2)C(=O)N1CC3	9%	nt	nt	2%	nt	nt
COc1ccc(Cl)cc1NC(=O)COc1ccc(S(=O)(=O)N2CCOCC2)cc1C	20%[57.1 µM]	-2%	2	1%[57.1 µM]	-11%	39%
CCOc1cc(NC(=S)NCc2ccco2)c(OCC)cc1NC(C)=O	?	4%	-2	11%	0%	-22%
Cc1ccc(N2C(=O)CC(NCC3CCCO3)C2=O)cc1 (stereo unspecified)	-15%	1%	-1	-3%	5%	10%
O=C(CNC(=O)c1ccc(Cl)cc1Cl)OCC(=O)N1CCN(c2ccccc2)CC1	-3%	0%	nt	-6%	-4%	1%
O=C(c1ccc(Br)o1)N1CCC(c2nc3ccccc3[nH]2)CC1	45µM*	nt	nt	-3%	nt	nt
c1ccc(Nc2nc(N3CCOCC3)nc(N3CCOCC3)n2)cc1	-9%	3%	-2	-5%	-6%	-4%
O=c1c(-c2ccccc2)c1-c1ccccc1	nt	-2%	3	nt	0.79µM*	?

From PubChem
